Results on 10 compounds are retold here after the supplement of paper PMC7830784.

In this assay the test system is Brugia pahangi adult female. The experiment in a line: IC50 motility inhibition on day 3. Particulars: 3 days. The method, then: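 Single adult female Brugia pahangi worms in 24-well plates (RPMI-1640, 5% FBS, 37 °C) were treated with 10 µM of each compound from a 2121-drug library (4 replicates; 1% DMSO vehicle and 10 µM auranofin controls). Motility was recorded with WormAssay dark-field imaging, and % inhibition of motility on day 3 is relative to vehicle. IC50 values for selected hits come from a 6-point dilution series (30 to 0.1 µM) fitted in GraphPad Prism.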
Regarding `CCCCCCCCCCCCCCCC[n+]1ccccc1` [cetylpyridinium chloride], the “IC50 motility inhibition on day 3” value came to 3400 nM.
As for `C[C@@H]1O[C@@H](O[C@@H]2C=C3CC[C@@H]4[C@H](CC[C@]5(C)[C@@H](c6ccc(=O)oc6)CC[C@]45O)[C@@]3(C)CC2)[C@H](O)[C@H](O)[C@H]1O` [proscillaridin], the “IC50 motility inhibition on day 3” value is 731 nM.
Then `CNC(=O)Oc1ccc2c(c1)[C@]1(C)CCN(C)[C@@H]1N2C` [(-)-Physostigmine], with 13600 nM.
Regarding `Oc1cccc2cccnc12` [oxyquinoline], the “IC50 motility inhibition on day 3” value is 1500 nM.
Then `CC[C@@H](C(=O)[C@@H](C)[C@@H](O)[C@H](C)[C@@H]1O[C@@H]([C@@H](CC)C(=O)O)CC[C@@H]1C)[C@H]1O[C@]2(C=C[C@@H](O)[C@]3(CC[C@@](C)([C@H]4CC[C@](O)(CC)[C@H](C)O4)O3)O2)[C@H](C)C[C@@H]1C` [salinomycin], with 635 nM; and `N[C@@H]1C[C@H]1c1ccccc1.N[C@H]1C[C@@H]1c1ccccc1` [tranylcypromine], with 6150 nM.
For `C[CH2][Hg][S]c1ccccc1C(=O)[O-].[Na+]` [thimerosal], the “IC50 motility inhibition on day 3” value worked out at 406 nM.
On to `O=c1[nH]c2ccccc2n1C1CCN(CCCC(c2ccc(F)cc2)c2ccc(F)cc2)CC1` [Pimozide], for which the “IC50 motility inhibition on day 3” value is 2520 nM.
Then `CC(=O)[O][Hg][c]1ccccc1` [phenylmercuric acetate], with 179 nM.
Then `[O-][n+]1ccccc1[S-].[O-][n+]1ccccc1[S-].[Zn+2]` [pyrithione zinc], with 96.3 nM.
